# Experiments:
# Test in all cases: DAPPL (digital affinity profiling via proximity ligation, sequencing); 10 mM Tris-HCl pH 7.5, 50 mM NaCl, 1 mM DTT, 4% glycerol, room temperature, 30 min; GST-TFs on glutathione beads, 16-mer random dsDNA library, 0.1% formaldehyde crosslink after washing; high values mean tight binding
# [1] = biological target: T1, FLI1 (Homo sapiens, UniProt Q01543 1-452); details: protein: recombinant; tags: N-terminal GST; dsDNA, one strand shown
# T1 sequence: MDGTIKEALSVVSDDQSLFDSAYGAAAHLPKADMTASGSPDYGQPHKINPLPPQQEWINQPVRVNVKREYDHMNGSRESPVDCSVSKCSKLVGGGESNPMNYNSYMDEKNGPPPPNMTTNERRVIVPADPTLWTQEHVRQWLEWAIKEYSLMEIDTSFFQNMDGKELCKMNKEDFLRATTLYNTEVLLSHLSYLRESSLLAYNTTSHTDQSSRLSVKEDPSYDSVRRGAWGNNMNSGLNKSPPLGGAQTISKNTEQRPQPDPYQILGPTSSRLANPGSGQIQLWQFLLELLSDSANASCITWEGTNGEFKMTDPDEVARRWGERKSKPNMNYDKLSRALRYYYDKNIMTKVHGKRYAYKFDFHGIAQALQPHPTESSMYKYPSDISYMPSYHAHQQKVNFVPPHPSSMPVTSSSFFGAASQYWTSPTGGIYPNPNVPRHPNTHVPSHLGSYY
# Procedure, shortened: (§1)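 Human transcription factors were made in yeast as GST fusions, captured on glutathione beads and barcoded with DNA. With a tag-only sample included, the pool was incubated with 200 nmole of a random double-stranded 16-mer DNA library in Tris/NaCl/DTT/glycerol buffer at room temperature for 30 min, then crosslinked with 0.1% formaldehyde after washing, ligated by proximity, amplified and sequenced. For binding signal, each hexamer's read frequency for a factor is divided by its frequency for the tag-only sample.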
# [2] = biological target: T2, ELK1 (Homo sapiens, UniProt P19419 1-428); details: protein: recombinant; tags: N-terminal GST; dsDNA, one strand shown
# T2 sequence: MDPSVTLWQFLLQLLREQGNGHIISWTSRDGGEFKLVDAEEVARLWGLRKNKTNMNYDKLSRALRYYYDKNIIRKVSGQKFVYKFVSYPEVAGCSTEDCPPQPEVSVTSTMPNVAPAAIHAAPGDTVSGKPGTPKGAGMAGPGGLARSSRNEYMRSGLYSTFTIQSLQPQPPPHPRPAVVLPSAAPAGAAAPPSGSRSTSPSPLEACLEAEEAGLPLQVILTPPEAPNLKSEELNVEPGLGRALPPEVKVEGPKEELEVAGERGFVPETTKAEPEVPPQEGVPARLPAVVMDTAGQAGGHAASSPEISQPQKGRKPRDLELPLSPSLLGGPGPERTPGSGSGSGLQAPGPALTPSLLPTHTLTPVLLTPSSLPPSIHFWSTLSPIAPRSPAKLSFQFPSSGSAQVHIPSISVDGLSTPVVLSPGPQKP
# Procedure, shortened: as §1
# [3] = biological target: T3, GABPA (Homo sapiens, UniProt Q06546 1-454); details: protein: recombinant; tags: N-terminal GST; dsDNA, one strand shown
# T3 sequence: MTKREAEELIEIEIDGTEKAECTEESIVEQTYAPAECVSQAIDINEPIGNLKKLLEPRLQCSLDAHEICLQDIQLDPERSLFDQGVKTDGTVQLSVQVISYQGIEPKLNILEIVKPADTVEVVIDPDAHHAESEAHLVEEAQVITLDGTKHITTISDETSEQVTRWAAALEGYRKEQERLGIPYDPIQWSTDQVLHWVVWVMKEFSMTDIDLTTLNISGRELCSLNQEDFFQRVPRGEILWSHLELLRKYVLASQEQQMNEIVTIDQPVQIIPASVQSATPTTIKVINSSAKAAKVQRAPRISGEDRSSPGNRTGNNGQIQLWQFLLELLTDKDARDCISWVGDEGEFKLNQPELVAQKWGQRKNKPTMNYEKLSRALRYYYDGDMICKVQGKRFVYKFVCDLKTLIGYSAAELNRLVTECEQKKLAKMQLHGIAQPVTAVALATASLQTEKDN
# Procedure, shortened: as §1
# [4] = biological target: T4, ERG (Homo sapiens, UniProt P11308 1-479); details: protein: recombinant; tags: N-terminal GST; dsDNA, one strand shown
# T4 sequence: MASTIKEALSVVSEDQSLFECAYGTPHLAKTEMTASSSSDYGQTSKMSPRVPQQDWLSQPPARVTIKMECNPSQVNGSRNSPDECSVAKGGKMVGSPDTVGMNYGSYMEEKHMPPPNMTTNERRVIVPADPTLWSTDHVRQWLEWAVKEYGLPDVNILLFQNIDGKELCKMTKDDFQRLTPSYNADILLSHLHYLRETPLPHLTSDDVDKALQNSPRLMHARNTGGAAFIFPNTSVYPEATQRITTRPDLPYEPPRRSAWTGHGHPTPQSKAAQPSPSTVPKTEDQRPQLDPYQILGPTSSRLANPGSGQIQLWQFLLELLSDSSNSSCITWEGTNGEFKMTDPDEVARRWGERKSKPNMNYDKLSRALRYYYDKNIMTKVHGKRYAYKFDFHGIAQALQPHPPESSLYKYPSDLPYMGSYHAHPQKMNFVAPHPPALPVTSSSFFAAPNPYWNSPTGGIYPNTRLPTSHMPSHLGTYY
# Procedure, shortened: as §1
# [5] = biological target: ELF1 (Homo sapiens, UniProt P32519 1-619); details: protein: recombinant; tags: N-terminal GST; dsDNA, one strand shown
# Procedure, shortened: as §1
# [6] = biological target: T5, EHF (Homo sapiens, UniProt Q9NZC4 1-300); details: protein: recombinant; tags: N-terminal GST; dsDNA, one strand shown
# T5 sequence: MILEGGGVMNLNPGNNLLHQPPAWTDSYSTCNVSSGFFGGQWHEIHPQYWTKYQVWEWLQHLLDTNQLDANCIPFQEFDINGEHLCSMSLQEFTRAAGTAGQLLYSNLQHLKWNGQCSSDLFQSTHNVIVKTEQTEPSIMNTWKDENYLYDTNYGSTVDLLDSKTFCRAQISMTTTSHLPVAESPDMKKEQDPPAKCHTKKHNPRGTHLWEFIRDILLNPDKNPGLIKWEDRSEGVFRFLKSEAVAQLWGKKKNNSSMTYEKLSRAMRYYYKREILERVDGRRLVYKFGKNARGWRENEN
# Procedure, shortened: as §1
# [7] = biological target: SPI1 (Homo sapiens, UniProt P17947 1-270); details: protein: recombinant; tags: N-terminal GST; dsDNA, one strand shown
# Procedure, shortened: as §1
# [8] = biological target: SPIB (Homo sapiens, UniProt Q01892 1-262); details: protein: recombinant; tags: N-terminal GST; dsDNA, one strand shown
# Procedure, shortened: as §1
# [9] = biological target: T6, ELK3 (Homo sapiens, UniProt P41970 1-407); details: protein: recombinant; tags: N-terminal GST; dsDNA, one strand shown
# T6 sequence: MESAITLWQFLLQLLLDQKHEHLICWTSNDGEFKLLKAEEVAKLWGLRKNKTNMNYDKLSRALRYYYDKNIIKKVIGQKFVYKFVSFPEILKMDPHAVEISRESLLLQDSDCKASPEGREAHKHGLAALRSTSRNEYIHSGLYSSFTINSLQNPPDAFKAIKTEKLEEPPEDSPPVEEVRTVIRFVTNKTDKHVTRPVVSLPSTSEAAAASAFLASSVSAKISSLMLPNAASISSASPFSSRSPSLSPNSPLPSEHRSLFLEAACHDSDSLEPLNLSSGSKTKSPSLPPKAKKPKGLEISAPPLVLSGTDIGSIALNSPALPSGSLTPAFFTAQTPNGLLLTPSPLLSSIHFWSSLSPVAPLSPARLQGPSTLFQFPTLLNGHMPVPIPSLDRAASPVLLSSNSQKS
# Procedure, shortened: as §1
# [10] = biological target: T7, FEV (Homo sapiens, UniProt Q99581 1-238); details: protein: recombinant; tags: N-terminal GST; dsDNA, one strand shown
# T7 sequence: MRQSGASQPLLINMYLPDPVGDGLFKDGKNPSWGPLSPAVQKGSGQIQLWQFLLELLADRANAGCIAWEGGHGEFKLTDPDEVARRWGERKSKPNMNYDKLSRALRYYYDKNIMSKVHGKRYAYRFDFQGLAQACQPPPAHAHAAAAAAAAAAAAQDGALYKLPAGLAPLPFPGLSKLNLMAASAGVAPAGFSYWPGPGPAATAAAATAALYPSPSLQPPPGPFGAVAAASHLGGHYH
# Procedure, shortened: as §1
# [11] = biological target: ETV5 (Homo sapiens, UniProt P41161 1-510); details: protein: recombinant; tags: N-terminal GST; dsDNA, one strand shown
# Procedure, shortened: as §1
# [12] = biological target: HSF1 (Homo sapiens, UniProt Q00613 1-529); details: protein: recombinant; tags: N-terminal GST; chain copies: 3; dsDNA, one strand shown
# Procedure, shortened: as §1
# [13] = biological target: T8, SPIC (Homo sapiens, UniProt Q8N5J4 1-248); details: protein: recombinant; tags: N-terminal GST; dsDNA, one strand shown
# T8 sequence: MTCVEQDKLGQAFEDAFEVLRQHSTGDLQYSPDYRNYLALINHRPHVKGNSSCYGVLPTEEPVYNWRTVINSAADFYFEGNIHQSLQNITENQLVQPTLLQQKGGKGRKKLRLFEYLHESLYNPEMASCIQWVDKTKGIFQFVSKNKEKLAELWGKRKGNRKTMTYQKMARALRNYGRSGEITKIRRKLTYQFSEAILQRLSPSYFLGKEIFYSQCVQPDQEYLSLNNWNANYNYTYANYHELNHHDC
# Procedure, shortened: as §1
# [14] = biological target: ELF4 (Homo sapiens, UniProt Q99607 1-663); details: protein: recombinant; tags: N-terminal GST; dsDNA, one strand shown
# Procedure, shortened: as §1
# [15] = biological target: T9, ELK4 (Homo sapiens, UniProt P28324-2 1-405); details: protein: recombinant; tags: N-terminal GST; dsDNA, one strand shown
# T9 sequence: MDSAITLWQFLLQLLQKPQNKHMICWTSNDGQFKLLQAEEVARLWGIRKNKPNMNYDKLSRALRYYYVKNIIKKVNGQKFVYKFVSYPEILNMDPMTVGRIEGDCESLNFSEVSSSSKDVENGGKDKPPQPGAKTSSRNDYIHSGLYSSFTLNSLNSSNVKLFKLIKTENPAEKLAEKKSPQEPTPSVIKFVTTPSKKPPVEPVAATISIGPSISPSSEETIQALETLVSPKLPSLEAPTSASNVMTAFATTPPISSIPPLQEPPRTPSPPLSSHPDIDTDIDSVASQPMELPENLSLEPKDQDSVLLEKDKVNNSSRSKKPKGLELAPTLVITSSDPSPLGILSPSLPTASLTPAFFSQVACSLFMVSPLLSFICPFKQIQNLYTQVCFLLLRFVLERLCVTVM
# Procedure, shortened: as §1
# [16] = biological target: T10, ETV2 (Homo sapiens, UniProt O00321 1-342); details: protein: recombinant; tags: N-terminal GST; dsDNA, one strand shown
# T10 sequence: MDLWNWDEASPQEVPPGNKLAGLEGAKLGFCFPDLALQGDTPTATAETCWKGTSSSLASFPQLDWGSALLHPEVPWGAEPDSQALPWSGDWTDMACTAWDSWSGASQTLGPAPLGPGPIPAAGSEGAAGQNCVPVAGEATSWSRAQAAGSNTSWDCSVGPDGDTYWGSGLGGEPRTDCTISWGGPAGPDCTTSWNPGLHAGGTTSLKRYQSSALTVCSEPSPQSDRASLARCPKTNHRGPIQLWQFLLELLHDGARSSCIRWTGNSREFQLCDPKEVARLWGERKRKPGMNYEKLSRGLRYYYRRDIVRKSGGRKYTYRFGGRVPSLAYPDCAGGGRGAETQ
# Procedure, shortened: as §1
# [17] = biological target: T11, ELF3 (Homo sapiens, UniProt P78545 1-371); details: protein: recombinant; tags: N-terminal GST; dsDNA, one strand shown
# T11 sequence: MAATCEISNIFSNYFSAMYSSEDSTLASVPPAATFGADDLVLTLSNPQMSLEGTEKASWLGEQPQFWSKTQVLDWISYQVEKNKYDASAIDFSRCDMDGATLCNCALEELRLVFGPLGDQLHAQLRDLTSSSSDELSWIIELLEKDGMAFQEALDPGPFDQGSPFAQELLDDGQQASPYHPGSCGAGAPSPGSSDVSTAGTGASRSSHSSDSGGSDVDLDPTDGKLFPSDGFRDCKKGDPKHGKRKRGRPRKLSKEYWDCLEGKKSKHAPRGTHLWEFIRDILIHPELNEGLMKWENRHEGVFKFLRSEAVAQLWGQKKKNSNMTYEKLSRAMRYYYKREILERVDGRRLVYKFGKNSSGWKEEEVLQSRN
# Procedure, shortened: as §1
# [18] = biological target: CRX (Homo sapiens, UniProt O43186 1-299); details: protein: recombinant; tags: N-terminal GST; dsDNA, one strand shown
# Procedure, shortened: as §1
# [19] = biological target: ETV1 (Homo sapiens, UniProt P50549 1-477); details: protein: recombinant; tags: N-terminal GST; dsDNA, one strand shown
# Procedure, shortened: as §1
# Sequence of ELF1 (P32519 whole entry): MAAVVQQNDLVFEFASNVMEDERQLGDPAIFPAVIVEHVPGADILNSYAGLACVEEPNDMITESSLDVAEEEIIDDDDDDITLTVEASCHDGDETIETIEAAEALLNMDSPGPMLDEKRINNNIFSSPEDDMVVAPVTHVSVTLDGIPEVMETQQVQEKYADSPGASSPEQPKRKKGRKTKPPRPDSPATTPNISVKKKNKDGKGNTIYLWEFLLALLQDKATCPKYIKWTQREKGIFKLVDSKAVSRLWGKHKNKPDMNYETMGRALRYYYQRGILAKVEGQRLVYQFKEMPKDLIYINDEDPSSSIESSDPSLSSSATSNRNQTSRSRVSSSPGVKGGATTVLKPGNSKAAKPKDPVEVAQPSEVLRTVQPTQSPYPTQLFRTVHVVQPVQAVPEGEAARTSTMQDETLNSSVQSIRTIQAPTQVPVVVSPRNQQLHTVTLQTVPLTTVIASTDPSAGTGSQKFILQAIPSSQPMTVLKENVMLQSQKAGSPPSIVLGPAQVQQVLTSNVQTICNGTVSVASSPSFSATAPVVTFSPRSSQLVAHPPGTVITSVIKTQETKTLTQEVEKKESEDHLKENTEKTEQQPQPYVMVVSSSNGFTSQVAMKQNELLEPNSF
# Sequence of ELF4 (Q99607 whole entry): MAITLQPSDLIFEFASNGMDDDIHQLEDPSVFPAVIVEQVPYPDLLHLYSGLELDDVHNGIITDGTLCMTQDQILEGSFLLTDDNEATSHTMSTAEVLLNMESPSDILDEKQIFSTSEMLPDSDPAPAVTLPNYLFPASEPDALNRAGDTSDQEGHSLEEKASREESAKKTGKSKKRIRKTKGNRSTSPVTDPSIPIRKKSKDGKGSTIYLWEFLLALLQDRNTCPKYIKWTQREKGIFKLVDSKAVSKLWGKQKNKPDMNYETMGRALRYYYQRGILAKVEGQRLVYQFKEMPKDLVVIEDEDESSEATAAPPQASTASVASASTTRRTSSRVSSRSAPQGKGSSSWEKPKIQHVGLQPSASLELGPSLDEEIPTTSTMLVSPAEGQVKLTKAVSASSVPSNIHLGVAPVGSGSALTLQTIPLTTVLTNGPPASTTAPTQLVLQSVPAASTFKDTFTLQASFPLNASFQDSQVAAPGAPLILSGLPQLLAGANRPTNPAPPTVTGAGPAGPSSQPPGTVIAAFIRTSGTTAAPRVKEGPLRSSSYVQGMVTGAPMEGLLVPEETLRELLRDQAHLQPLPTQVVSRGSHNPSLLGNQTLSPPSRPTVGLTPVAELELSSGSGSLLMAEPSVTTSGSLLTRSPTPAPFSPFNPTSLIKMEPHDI
# Sequence of ETV1 (P50549 whole entry): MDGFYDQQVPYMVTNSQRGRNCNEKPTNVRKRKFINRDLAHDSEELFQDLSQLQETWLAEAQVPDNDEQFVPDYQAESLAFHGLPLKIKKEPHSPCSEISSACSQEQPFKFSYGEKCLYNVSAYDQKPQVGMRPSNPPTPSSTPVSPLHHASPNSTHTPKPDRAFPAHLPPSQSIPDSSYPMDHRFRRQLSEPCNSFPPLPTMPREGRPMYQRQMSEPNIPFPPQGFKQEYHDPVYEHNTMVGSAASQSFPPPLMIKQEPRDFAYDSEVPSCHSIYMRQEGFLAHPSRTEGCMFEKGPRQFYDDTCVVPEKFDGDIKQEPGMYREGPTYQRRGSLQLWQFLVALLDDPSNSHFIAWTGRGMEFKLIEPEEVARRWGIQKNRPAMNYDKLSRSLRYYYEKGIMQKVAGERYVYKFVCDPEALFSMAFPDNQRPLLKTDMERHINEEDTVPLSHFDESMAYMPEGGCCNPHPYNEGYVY
# Sequence of ETV5 (P41161 whole entry): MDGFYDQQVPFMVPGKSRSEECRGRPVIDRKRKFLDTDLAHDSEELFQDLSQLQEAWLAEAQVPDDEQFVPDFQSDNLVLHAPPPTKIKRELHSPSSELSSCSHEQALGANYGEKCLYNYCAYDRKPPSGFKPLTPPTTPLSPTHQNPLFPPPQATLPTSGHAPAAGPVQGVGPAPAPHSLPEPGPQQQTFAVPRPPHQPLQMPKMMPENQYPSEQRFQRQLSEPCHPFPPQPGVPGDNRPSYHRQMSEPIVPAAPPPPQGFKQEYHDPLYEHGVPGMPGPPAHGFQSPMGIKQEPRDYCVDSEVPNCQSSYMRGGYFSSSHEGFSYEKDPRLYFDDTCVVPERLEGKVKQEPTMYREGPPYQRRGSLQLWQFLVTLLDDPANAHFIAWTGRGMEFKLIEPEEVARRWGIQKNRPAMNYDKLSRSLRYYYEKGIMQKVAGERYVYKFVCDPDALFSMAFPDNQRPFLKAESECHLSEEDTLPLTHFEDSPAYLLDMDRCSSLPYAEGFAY
# Sequence of HSF1 (Q00613 whole entry): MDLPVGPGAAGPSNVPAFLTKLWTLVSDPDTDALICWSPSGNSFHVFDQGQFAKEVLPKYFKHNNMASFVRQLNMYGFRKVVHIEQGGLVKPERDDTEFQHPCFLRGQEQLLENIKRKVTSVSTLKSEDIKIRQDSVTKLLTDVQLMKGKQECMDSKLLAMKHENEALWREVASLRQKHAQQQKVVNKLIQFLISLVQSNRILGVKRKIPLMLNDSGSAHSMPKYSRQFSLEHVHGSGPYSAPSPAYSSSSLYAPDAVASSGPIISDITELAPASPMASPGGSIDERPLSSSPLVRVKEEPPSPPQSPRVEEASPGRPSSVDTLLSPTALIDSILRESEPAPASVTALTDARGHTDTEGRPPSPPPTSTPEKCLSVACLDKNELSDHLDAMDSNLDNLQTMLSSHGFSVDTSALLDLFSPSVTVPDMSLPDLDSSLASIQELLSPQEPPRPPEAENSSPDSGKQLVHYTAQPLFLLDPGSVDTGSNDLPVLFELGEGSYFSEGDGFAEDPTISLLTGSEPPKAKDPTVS
# Sequence of SPIB (Q01892 whole entry): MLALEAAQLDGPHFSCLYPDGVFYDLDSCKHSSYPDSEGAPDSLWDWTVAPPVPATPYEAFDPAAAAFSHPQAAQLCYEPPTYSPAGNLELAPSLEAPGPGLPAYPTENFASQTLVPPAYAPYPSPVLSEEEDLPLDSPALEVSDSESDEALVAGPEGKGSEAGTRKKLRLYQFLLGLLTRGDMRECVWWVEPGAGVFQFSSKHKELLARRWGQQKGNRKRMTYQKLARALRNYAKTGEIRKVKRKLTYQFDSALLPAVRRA
# Sequence of CRX (O43186 whole entry): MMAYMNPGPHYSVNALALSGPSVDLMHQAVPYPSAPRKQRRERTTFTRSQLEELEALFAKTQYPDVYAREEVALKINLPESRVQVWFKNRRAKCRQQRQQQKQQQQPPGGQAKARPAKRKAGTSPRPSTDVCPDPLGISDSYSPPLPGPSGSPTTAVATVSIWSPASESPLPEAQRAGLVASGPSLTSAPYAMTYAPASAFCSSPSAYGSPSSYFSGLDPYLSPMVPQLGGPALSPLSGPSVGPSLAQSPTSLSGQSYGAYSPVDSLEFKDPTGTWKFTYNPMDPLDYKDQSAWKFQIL
sequence,measurement,setting,value
TAATGG,binding signal,[1],"1.26 fold enrichment (6-mer frequency, TF over GST control)"
same,binding signal,[2],"1.35 fold enrichment (6-mer frequency, TF over GST control)"
same,binding signal,[3],"1.24 fold enrichment (6-mer frequency, TF over GST control)"
same,binding signal,[4],"1.22 fold enrichment (6-mer frequency, TF over GST control)"
same,binding signal,[5],"1.32 fold enrichment (6-mer frequency, TF over GST control)"
same,binding signal,[6],"1.25 fold enrichment (6-mer frequency, TF over GST control)"
same,binding signal,[7],"1.28 fold enrichment (6-mer frequency, TF over GST control)"
same,binding signal,[8],"1.37 fold enrichment (6-mer frequency, TF over GST control)"
same,binding signal,[9],"1.31 fold enrichment (6-mer frequency, TF over GST control)"
same,binding signal,[10],"1.25 fold enrichment (6-mer frequency, TF over GST control)"
same,binding signal,[11],"1.35 fold enrichment (6-mer frequency, TF over GST control)"
same,binding signal,[12],"1.46 fold enrichment (6-mer frequency, TF over GST control)"
same,binding signal,[13],"1.34 fold enrichment (6-mer frequency, TF over GST control)"
same,binding signal,[14],"1.3 fold enrichment (6-mer frequency, TF over GST control)"
same,binding signal,[15],"1.3 fold enrichment (6-mer frequency, TF over GST control)"
same,binding signal,[16],"1.09 fold enrichment (6-mer frequency, TF over GST control)"
same,binding signal,[17],"1.31 fold enrichment (6-mer frequency, TF over GST control)"
same,binding signal,[18],"1.64 fold enrichment (6-mer frequency, TF over GST control)"
same,binding signal,[19],"1.45 fold enrichment (6-mer frequency, TF over GST control)"
